# In PubChem BioAssay (NCI):
# “And” between values parts separate entries of the source, which are not always exact repeats. Equal values may be shown once. The panel holds about 79,000 compounds, 15% with a hit somewhere; the sample as a whole holds those more often. The source made the active and inactive calls. Rule as the data show it: active = growth inhibition above about 70%; inactive = the rest.
# Assay: NCI Yeast Anticancer Drug Screen. Data for the cln2 rad14 strain (AID 165);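 also: 0% = growth equal to vehicle treated cultures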
# Conditions: S. cerevisiae cln2 rad14 strain, at 50.0 µM, hits give high values
# Summary of the method: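 Relative to vehicle controls, growth inhibition of compound-treated cln2 rad14 yeast was recorded.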
row,Compound,growth inhibition
1,CCOC(=O)c1ccc([N+](=O)[O-])o1,28.3% (inactive)
2,O=C(NCCc1c(-c2ccccc2)[nH]c2ccccc12)C(F)(F)F,59.2% (inactive)
3,CC(C)OC(=O)c1ccc(NCc2cc(O)ccc2O)cc1Cl,89.5% (active)
4,c1cc[c]([Sn]([NH]c2ncnc3[nH]cnc23)([NH]c2ncnc3[nH]cnc23)[c]2ccccc2)cc1,29.4% (inactive)
5,CCCCCCCCCCCCCCCCCC(=O)OCC(COC(=O)CCCN)OC(=O)CCCN (centres undefined),69% (inactive)
6,CCCCN(CCCC)CCC(O)(c1ccc(OC)c2ccccc12)C(O)(CCN(CCCC)CCCC)c1ccc(OC)c2ccccc12 (centres undefined),98.9% (active)
7,CC(C)(C)c1ccc(OC(=O)Nc2ccc(Cl)cc2[N+](=O)[O-])c(Br)c1,90.8% (active)
8,CC(=O)Nc1cccc2cc(O)ccc12,-11.6% (inactive) and -20.1% (inactive) and 11.6% (inactive)
9,O=[N+]([O-])c1ccc(NSc2ccccc2)cc1,90.6% (active)
10,COC(=O)CCC(NC(=S)N/N=C/c1ccccn1)C(=O)OC (centres undefined),60.8% (inactive)
11,O=C(Nc1ccccc1)OCCc1ccc(Br)cc1,-7.85% (inactive)
12,CC1=CC(O)C2CC1C2(C)C (centres undefined),3.25% (inactive) and -9% (inactive) and -2.6% (inactive)
13,Cc1[nH]c2ccccc2c1/C=C1\C(=O)C2CCC1C2 (centres undefined),45.4% (inactive)
14,O=[N+]([O-])c1ccc2c(c1)OCO2,6.95% (inactive)
15,CC(CO)[C@H]1OC(=O)C=C2[C@@]13O[C@@H]3[C@H]1OC(=O)[C@@]3(C)[C@H]4O[C@H]4C[C@@]2(C)[C@@H]13 (some centres undefined),89.5% (active)
16,Cc1cc(C)nc(/C=C/c2ccc(/C=C/c3cc(C)cc(C)n3)cc2)c1,-19.6% (inactive)
17,O=C1C=CC(=O)N1c1cccc(F)c1,98.8% (active)
18,COc1ccc(C(=O)C(CN2CCCC2)CN2CCCC2)cc1,7.4% (inactive)
19,O=C1NN(C2=NNC3(C(=O)N2)c2ccccc2-c2ccccc23)C(c2ccccc2)=N/C1=C/c1ccc(O)cc1,7% (inactive)
20,CCN(CC)CCCNc1ncc(C)c2c1c1ccc3c(O)cccc3c1n2C,-17.4% (inactive)

row,Compound,growth inhibition
1,O=C1SCCN1/N=C/c1ccc([N+](=O)[O-])o1,50.7% (inactive)
2,CC(C)(C)C1=NC(=S)SC2=NC(=O)C3(NN21)c1ccccc1-c1ccccc13,63% (inactive)
3,Nc1ncnc2c1ncn2C1OC(CO)C(O)C1O (centres undefined),14.6% (inactive) and -0.75% (inactive) and -5.05% (inactive)
4,Clc1ccc2oc(N3CCCCC3)nc2c1,98.2% (active)
5,Cc1ccnc(NC(c2ccccc2)c2ccc3cccnc3c2O)c1 (centres undefined),95.4% (active)
6,CC(=O)N(C1=C(Cl)C(=O)c2ccccc2C1=O)c1ccc(Cl)cc1,78% (active)
7,CSc1cc(C(=O)O)nc(N)n1,28.1% (inactive)
8,COc1ccc([C@H]2c3cc4c(cc3OC(O)(CO)[C@H]2C(=O)O)OCO4)c(OC)c1 (some centres undefined) (tested in a mixture with another compound),28% (inactive)
9,CC(C)C(C)OC(=O)Nc1cccc(O)c1 (centres undefined),46.5% (inactive)
10,O=C(CC1(O)C(=O)Nc2c(Cl)ccc(Cl)c21)c1ccc(Cl)cc1Cl (centres undefined),91.3% (active)
11,CCOC1(OCC)Oc2c(Cl)c(Cl)c(Cl)c(Cl)c2OC1(OCC)OCC,97.4% (active)
12,CCN(CC)CC(C)(C)C(=O)/C=C/c1ccc(Cl)c(Cl)c1,89.2% (active)
13,COc1cc(/C=C/C(C)=O)ccc1O,-17.4% (inactive) and -22.3% (inactive) and -1.45% (inactive)
14,O=c1c(NO)c([N+](=O)[O-])cnn1-c1ccccc1,34.4% (inactive)
15,O=C(O)C1C2CC3C(OC(=O)C31)C2Br (centres undefined),-24.1% (inactive) and -98.7% (inactive) and -25.1% (inactive)
16,O=C(Cl)c1cc(-c2ccc(Cl)cc2)nc2c(Cl)cccc12,42.4% (inactive)
17,COC/C=N/Nc1ccc([N+](=O)[O-])cc1,98.5% (active)
18,Cn1c(N)c(NC(=O)CCl)c(=O)n(C)c1=O,12.8% (inactive)
19,CCOC(=O)C(C)(c1c(C)[nH]c2ccccc12)c1c(C)[nH]c2ccccc12,93% (active)

# Assay: NCI Yeast Anticancer Drug Screen. Data for the bub3 strain (AID 167)
# Conditions: S. cerevisiae bub3 mutant strain, at 5.0 µM (retest, dose inferred, filed as 0.5), hits give high values
# Summary of the method: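 Readout: yeast growth inhibition, expressed relative to vehicle-only wells. The test organism is a mutant strain from a panel with lesions in DNA repair or checkpoint genes.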
row,Compound,growth inhibition
1,CCOC(=O)c1ccc([N+](=O)[O-])o1,7% (inactive)
2,O=C(NCCc1c(-c2ccccc2)[nH]c2ccccc12)C(F)(F)F,-10% (inactive)
3,CC(C)OC(=O)c1ccc(NCc2cc(O)ccc2O)cc1Cl,53% (inactive)
4,c1cc[c]([Sn]([NH]c2ncnc3[nH]cnc23)([NH]c2ncnc3[nH]cnc23)[c]2ccccc2)cc1,-4% (inactive)
5,CCCCCCCCCCCCCCCCCC(=O)OCC(COC(=O)CCCN)OC(=O)CCCN (centres undefined),5% (inactive)
6,CCCCN(CCCC)CCC(O)(c1ccc(OC)c2ccccc12)C(O)(CCN(CCCC)CCCC)c1ccc(OC)c2ccccc12 (centres undefined),39% (inactive)
7,CC(C)(C)c1ccc(OC(=O)Nc2ccc(Cl)cc2[N+](=O)[O-])c(Br)c1,1% (inactive)
8,O=[N+]([O-])c1ccc(NSc2ccccc2)cc1,10% (inactive)
9,COC(=O)CCC(NC(=S)N/N=C/c1ccccn1)C(=O)OC (centres undefined),-6% (inactive)
10,O=C(Nc1ccccc1)OCCc1ccc(Br)cc1,-5% (inactive)
11,Cc1[nH]c2ccccc2c1/C=C1\C(=O)C2CCC1C2 (centres undefined),-16% (inactive)
12,O=[N+]([O-])c1ccc2c(c1)OCO2,0% (inactive)
13,CC(CO)[C@H]1OC(=O)C=C2[C@@]13O[C@@H]3[C@H]1OC(=O)[C@@]3(C)[C@H]4O[C@H]4C[C@@]2(C)[C@@H]13 (some centres undefined),66% (inactive)
14,Cc1cc(C)nc(/C=C/c2ccc(/C=C/c3cc(C)cc(C)n3)cc2)c1,-7% (inactive)
15,O=C1C=CC(=O)N1c1cccc(F)c1,98% (active)
16,COc1ccc(C(=O)C(CN2CCCC2)CN2CCCC2)cc1,-5% (inactive)
17,O=C1NN(C2=NNC3(C(=O)N2)c2ccccc2-c2ccccc23)C(c2ccccc2)=N/C1=C/c1ccc(O)cc1,-14% (inactive)
18,CC1=NN(C(=O)c2ccc(Cl)cc2)C(=O)C1N=Nc1ccc(S(=O)(=O)Nc2ncccn2)cc1 (centres undefined),-2% (inactive)

row,Compound,growth inhibition
1,CCN(CC)CCCNc1ncc(C)c2c1c1ccc3c(O)cccc3c1n2C,19% (inactive)
2,O=C1SCCN1/N=C/c1ccc([N+](=O)[O-])o1,10% (inactive)
3,CC(C)(C)C1=NC(=S)SC2=NC(=O)C3(NN21)c1ccccc1-c1ccccc13,-11% (inactive)
4,Clc1ccc2oc(N3CCCCC3)nc2c1,8% (inactive)
5,Cc1ccnc(NC(c2ccccc2)c2ccc3cccnc3c2O)c1 (centres undefined),-6% (inactive)
6,CC(=O)N(C1=C(Cl)C(=O)c2ccccc2C1=O)c1ccc(Cl)cc1,97% (active)
7,CSc1cc(C(=O)O)nc(N)n1,3% (inactive)
8,COc1ccc([C@H]2c3cc4c(cc3OC(O)(CO)[C@H]2C(=O)O)OCO4)c(OC)c1 (some centres undefined) (tested in a mixture with another compound),-5% (inactive)
9,CC(C)C(C)OC(=O)Nc1cccc(O)c1 (centres undefined),-67% (inactive)
10,O=C(CC1(O)C(=O)Nc2c(Cl)ccc(Cl)c21)c1ccc(Cl)cc1Cl (centres undefined),-2% (inactive)
11,CCOC1(OCC)Oc2c(Cl)c(Cl)c(Cl)c(Cl)c2OC1(OCC)OCC,13% (inactive)
12,CCN(CC)CC(C)(C)C(=O)/C=C/c1ccc(Cl)c(Cl)c1,1% (inactive)
13,O=c1c(NO)c([N+](=O)[O-])cnn1-c1ccccc1,-2% (inactive)
14,O=C(Cl)c1cc(-c2ccc(Cl)cc2)nc2c(Cl)cccc12,4% (inactive)
15,COC/C=N/Nc1ccc([N+](=O)[O-])cc1,94% (active)
16,Cn1c(N)c(NC(=O)CCl)c(=O)n(C)c1=O,8% (inactive)
17,CCOC(=O)C(C)(c1c(C)[nH]c2ccccc12)c1c(C)[nH]c2ccccc12,6% (inactive)
